Consider 8 compounds from PubChem BioAssay (NCATS).

Structures are written as SMILES. Where “and” joins values, the source holds several entries; their conditions need not be identical. Identical values can stand only once. Inconclusive results are not listed. Calls of active or inactive are those of the source. Unless noted, how the calls were made is not given here.

Assay [1] can be described thus: qHTS profiling of the MIPE4 collection as inhibitors of Plasmodium falciparum (3D7) proliferation (AID 743344).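 Further: scaled between DMSO vehicle wells and 0.29 µM artemisinin as full inhibition.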 To be noted: P. falciparum 3D7 in erythrocytes, SYBR Green DNA fluorescence, 72 h; at 28.5 µM unless noted. In short, it runs like this: (§1)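 Parasite DNA was quantified by SYBR Green I fluorescence (ex 485, em 535 nm) after overnight lysis in saponin/Triton buffer at room temperature. Cultures at 0.3% parasitemia and 2.5% hematocrit were first exposed to compound for 72 h at 37 C; signals were normalised to artemisinin (0.29 uM) and vehicle wells.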

Assay [2] is described as follows: qHTS profiling of the MIPE4 collection as inhibitors of Plasmodium falciparum (DD2) proliferation (AID 743345). To be noted: P. falciparum Dd2 in erythrocytes, SYBR Green DNA, 72 h; at 28.5 µM unless noted. Put shortly:
as §1

The nature of assay [3]: qHTS profiling of the MIPE4 collection as inhibitors of Plasmodium falciparum (DD2) proliferation (Rep 2) (AID 743346). The conditions noted are these: P. falciparum Dd2 in erythrocytes, SYBR Green DNA, 72 h; at 28.5 µM unless noted. In short, it runs like this: as §1
In general terms: In qHTS, concentration-response curves come from the screen itself.

Assay [4] in a line: qHTS profiling of the MIPE4 collection as inhibitors of Plasmodium falciparum (HB3) proliferation (AID 743347).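 Further: plate controls were DMSO vehicle wells for no effect and artemisinin wells for full effect.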 The conditions noted are these: P. falciparum HB3 in erythrocytes, SYBR Green DNA, 72 h; at 28.5 µM unless noted. Put shortly: as §1
Assay [5] in a line: High-throughput drug toxicity screening in the BPDCN cell line Gen2.2 (AID 1224824).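 Further: cells exposed to compounds for 48 h before reading.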 The conditions noted are these: Gen2.2 BPDCN cells; at 45.8 µM (top of the series) unless noted. Put shortly: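 CellTiter-Glo luminescence read after 48 h compound exposure at 37 C defines viability; percent activity set with DMSO as 100% and bortezomib (9.2 uM final) as 0%. 500 exponentially growing cells per well, RPMI plus 10% FBS.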

The nature of assay [6]: High-throughput drug toxicity screening in the BPDCN cell line Cal-1 (AID 1224825). The conditions noted are these: Cal-1 BPDCN cell viability, qHTS; at 45.8 µM (top of the series) unless noted. Put shortly:
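CellTiter-Glo luminescence after 48 h compound exposure; percent activity scaled with DMSO as 100% and bortezomib (9.2 uM final) as 0%. Cal-1 cells seeded at 500/well in RPMI, 10% FBS, no phenol red.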

Assay [7] in a line: qHTS assay for measurement of the activity of small molecule inhibitors on Zika virus induced Caspase-3 activity in human iPSC derived neural progenitor cells (hNPCs) (AID 1224857; active means well fitted curve in the direction sought with a large enough effect; an effect the other way counts as inactive or inconclusive; further: nearly all actives have a fitted effect of over 65% in size; further: potency means the concentration at half of the fitted maximal effect). In short, it runs like this: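 In medium with heparin 2 ug/ml and cyclopamine 2 uM, hNPCs (350 cells/well) received compound for one hour and then Zika virus at 2 FFU/cell; caspase activity was measured by Caspase-Glo 3/7 luminescence 6 h post-infection.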

The nature of assay [8]: qHTS assay for measurement of the activity of small molecule inhibitors on Zika virus induced Caspase-3 activity in human astrocytoma cells (AID 1224859; active means well fitted curve in the direction sought with a large enough effect; an effect the other way counts as inactive or inconclusive;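 further: plate controls were ZIKV-infected untreated cells for no effect and uninfected cells for full effect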). In short, it runs like this: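 A cell-based luminescent caspase-3/7 assay used SNB-19 cells infected with ZIKV (2 FFU/cell) for 6 h following 1 h compound pretreatment.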
A short description of assay [9]: qHTS Assay for Identifying Gametocytocidal Compounds (AID 743244; active means well fitted curve in the direction sought with a large enough effect; an effect the other way counts as inactive or inconclusive; further: potency means the concentration at half of the fitted maximal effect;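 on max response: on the % scale 0 is the no-effect control and ±100 the full control effect; actives lower the fluorescent signal which means gametocytes are killed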). To be noted: P. falciparum 3D7 stage III-V gametocytes, alamarBlue, 72 h; max response: stronger effect = lower value. Put shortly:
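In this qHTS viability screen, late-stage 3D7 gametocytes are incubated with compound for 72 h, then with alamarBlue for 24 h; reduced resorufin fluorescence marks killing.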

Assay [10] is described as follows: qHTS profiling for inhibitors of Plasmodium falciparum (DD2) proliferation (AID 743323). The conditions noted are these: lower = more inhibition; at 28.7 µM (top of the series). Put shortly:
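SYBR Green fluorescence (ex 485, em 535 nm) of lysed cultures gives parasite DNA content; wells normalized to artemisinin (0.29 uM) and DMSO controls. Infected red cells: 0.3% parasitemia, 2.5% hematocrit, 72 h, 37 C.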

Assay [11] in a line: qHTS profiling for inhibitors of Plasmodium falciparum (HB3) proliferation (AID 743324; active means well fitted curve in the direction sought with a large enough effect; an effect the other way counts as inactive or inconclusive;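 further: 100% = DMSO vehicle wells and 0% = artemisinin-treated control wells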). To be noted: Plasmodium falciparum HB3 blood-stage proliferation; at 28.7 µM (top of the series). In short, it runs like this:
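SYBR Green fluorescence (485 ex/535 em) of lysed cultures, incubated overnight at room temperature in the dark, quantifies parasite DNA. Infected erythrocytes at 0.3% parasitemia and 2.5% hematocrit were exposed 72 h; values normalized to DMSO and 0.29 uM artemisinin controls.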

A short description of assay [12]: qHTS Screen of the MIPE 4.0 Collection Against Ewings Sarcoma (RDES) (AID 1259252; active means well fitted curve in the direction sought with a large enough effect; an effect the other way counts as inactive or inconclusive; further: nearly all actives have a fitted effect of over 35% in size; further: potency means the concentration at half of the fitted maximal effect). Put shortly: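 Dose series incubated 48 h with cells in RPMI plus 5% FBS, glutamine and penicillin/streptomycin; cell viability then quantified via CellTiter-Glo.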

For `O=C1NC(=O)C(=Cc2cccc(C(F)(F)F)c2)S1`, in assay [1], the parasite growth, % of DMSO control was 88.5%. In [2], the parasite growth remaining, % of DMSO control (lower = more inhibition) stood at 93.5%. In addition, the parasite growth, % of control (lower = inhibition) in [3] is 76.4%. The growth, % of control in assay [4] stood at 96.2%. Also, in assay [5], the cell viability, % of control (lower = more cytotoxic) was 128%. Further, in [6], the viability (% of control) was 110%. The Potency result in [7] and in assay [8] was “inactive” throughout.
Turning to `O=C(Nc1ccccc1-c1cn2c(CN3CCNCC3)csc2n1)c1cnc2ccccc2n1`, the results for the Potency in assay [9] and in assay [7] were 3.72 µM (active) and 18.7 µM (active), respectively. Also, the activity, percent of control in assay [10] is -0.76% and -0.434%. Also, the remaining proliferation (% of control), lower = more inhibition in assay [11] is -2.58% and -1.42%. This compound also yielded a parasite growth, % of DMSO control in [1] of 5.22%. The parasite growth remaining, % of DMSO control (lower = more inhibition) in assay [2] turned out to be 5.73%. This compound yielded a parasite growth, % of control (lower = inhibition) in [3] of 12.5%. Besides, in assay [4], the growth, % of control stood at 3.22%. Besides, in [5], the cell viability, % of control (lower = more cytotoxic) was found to be 2.56%. The viability (% of control) in [6] came to 1.48%.
Take `O=c1ccn([C@@H]2O[C@H](CO)[C@H](O)[C@H]2O)c(=O)[nH]1`: the parasite growth, % of DMSO control in assay [1] was 92.2%. The parasite growth remaining, % of DMSO control (lower = more inhibition) in assay [2] is 90.5%. In addition, the parasite growth, % of control (lower = inhibition) in assay [3] turned out to be 99.5%. For the same compound, the growth, % of control in assay [4] was determined as 107%. The cell viability, % of control (lower = more cytotoxic) in assay [5] was found to be 90%. Also, the viability (% of control) in [6] is 112%. Besides, the Potency entry in [7] and in assay [8] was “inactive” in each case.
Regarding `CC(=O)Nc1ccc([C@H](C)C(=O)Nc2ncc(C(C)C)s2)cc1`, the activity, percent of control in [10] came to 101%. Moreover, the remaining proliferation (% of control), lower = more inhibition in [11] was 93.4%. The compound also gave a parasite growth, % of DMSO control in assay [1] of 5.36%. Moreover, in [2], the parasite growth remaining, % of DMSO control (lower = more inhibition) was 104%. This compound also came in with a parasite growth, % of control (lower = inhibition) in assay [3] of 7.23%. In assay [4], the growth, % of control came to 2.84%. Also, the cell viability, % of control (lower = more cytotoxic) in [5] turned out to be 7.33%. Also, in [6], the viability (% of control) was 6.1%. In addition, the Potency is 14.8 µM (active) in assay [7] and 2.96 µM (active) in assay [12].
As to `CC(C)(C)COc1ccc(-n2cc(C(=O)O)cn2)cc1C#N`, the max response in assay [9] is 54.6% (inactive). The activity, percent of control in assay [10] is 88.8%. Moreover, the remaining proliferation (% of control), lower = more inhibition in [11] turned out to be 91.7%. The compound also gave a parasite growth, % of DMSO control in assay [1] of 75%. Also, in [2], the parasite growth remaining, % of DMSO control (lower = more inhibition) was determined as 90.1%. In assay [3], the parasite growth, % of control (lower = inhibition) was determined as 76.9%. The same compound yielded a growth, % of control in [4] of 67.6%. For the same compound, in assay [5], the cell viability, % of control (lower = more cytotoxic) was found to be 112%. Moreover, the viability (% of control) in assay [6] turned out to be 106%. Also, the Potency in assay [7] was 14.8 µM (active).
In [1], `COc1ccc(-c2nc(N3CCOCC3)c3sc(CN(C)c4ncc(C(=O)NO)cn4)cc3n2)cn1` registered a parasite growth, % of DMSO control of 5.2%. Also, the parasite growth remaining, % of DMSO control (lower = more inhibition) in [2] was found to be 6.7%. For the same compound, in [3], the parasite growth, % of control (lower = inhibition) was found to be 8.46%. Besides, in assay [4], the growth, % of control came to 2.4%. The cell viability, % of control (lower = more cytotoxic) in assay [5] was found to be 8.39%. Also, the viability (% of control) in assay [6] worked out at 2.7%. In addition, the Potency result in [7] and in [8] was “inactive” each time.
In assay [1], `CC(C)=CC[C@@H](O)C1=CC(=O)c2c(O)ccc(O)c2C1=O` displayed a parasite growth, % of DMSO control of 3.69%. Further, the parasite growth remaining, % of DMSO control (lower = more inhibition) in assay [2] amounted to 5.8%. In [3], this compound came in with a parasite growth, % of control (lower = inhibition) of 4.13%. In [4], the growth, % of control came to 2.71%. Moreover, in assay [5], the cell viability, % of control (lower = more cytotoxic) came to 5.88%. Moreover, the viability (% of control) in assay [6] amounted to 13.2%. Also, the Potency result in [7] and in assay [8] was “inactive” each time.
In [1], `NC1CCC(Nc2nc(Nc3ccc(C(=O)N4CCCCC4)cc3)c3ncn(-c4cccc(F)c4)c3n2)CC1` (stereo not given) displayed a parasite growth, % of DMSO control of 113%. For the same compound, the parasite growth remaining, % of DMSO control (lower = more inhibition) in assay [2] was 89.1%. The same compound yielded a parasite growth, % of control (lower = inhibition) in assay [3] of 47.7%. In assay [4], the growth, % of control came to 71.8%. For the same compound, in assay [5], the cell viability, % of control (lower = more cytotoxic) stood at 208%. For the same compound, the viability (% of control) in assay [6] came to 101%. For the same compound, the Potency in assay [7] is 16.6 µM (active). The Potency entry in assay [12] was “inactive”.
